# Rows were chosen to be rich in hits. Some 3.4% of all compounds tested hit in one or more screens of this group.
# PP1 inh – blocks human PP1-alpha phosphatase, a PP5 counter-screen; inhibition, % at 6.7 µM; P62136; AID 2235; purified PP1alpha, OMFP fluorescence; 320,000 tested, 0.9% active;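 active = inhibition above the mean inhibition of all tested compounds plus 3 SD, computed separately for each screening campaign, cut at about 15% in these data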
# pPAFAH inh – inhibitors of human plasma PAF acetylhydrolase (pPAFAH) | Q13093 | recombinant pPAFAH, FP-rhodamine probe fluorescence polarization | inhibition, % at 3.39 µM | 330,000 tested, 1.5% active;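 active = inhibition above the mean inhibition across the screen plus 3 SD, cut at about 25% in these data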;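 also: inhibitors block binding of the rhodamine activity-based probe so polarization drops; 0% = enzyme with DMSO and 100% = wells lacking pPAFAH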
# Target sequence (Q13093 whole entry, looked up): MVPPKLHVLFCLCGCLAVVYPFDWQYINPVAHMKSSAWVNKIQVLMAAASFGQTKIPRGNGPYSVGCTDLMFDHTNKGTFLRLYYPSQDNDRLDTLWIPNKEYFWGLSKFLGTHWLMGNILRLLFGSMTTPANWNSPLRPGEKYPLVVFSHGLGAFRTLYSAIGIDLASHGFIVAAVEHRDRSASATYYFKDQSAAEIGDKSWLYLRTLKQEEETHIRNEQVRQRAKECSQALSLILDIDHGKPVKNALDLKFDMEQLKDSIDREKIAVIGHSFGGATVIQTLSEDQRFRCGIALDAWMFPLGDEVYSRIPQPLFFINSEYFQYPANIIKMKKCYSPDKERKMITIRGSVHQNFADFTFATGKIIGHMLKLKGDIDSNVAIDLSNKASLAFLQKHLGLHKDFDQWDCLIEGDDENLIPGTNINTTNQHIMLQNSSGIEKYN
# PP5 primary – inhibitors of human protein phosphatase 5 (PP5). inhibition, % at 6.7 µM. P53041. AID 1987. purified PP5c, OMFP substrate fluorescence. 320,000 tested, 0.18% active;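 active = inhibition above the campaign's mean inhibition across all tested compounds plus 3 SD, cut at about 9.5% in these data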;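 also: 0% = DMSO only and 100% = 100 µM cantharidin control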
# PAFAH2 FP inh – PAFAH2 (human) inhibition; Q99487; recombinant PAFAH2, FP-rhodamine activity probe, fluorescence polarization; inhibition, % at 3.39 µM; 340,000 tested, 0.99% active; AID 492956;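 active = inhibition above the mean over all tested compounds plus 3 SD, cut at about 30% in these data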;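 also: inhibitors block probe labeling of enzyme so polarization drops; 0% = enzyme with DMSO and 100% = wells lacking PAFAH2 protein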
# PAFAH1B3 inh – blocks human PAF acetylhydrolase 1B catalytic subunit 3; recombinant PAFAH1B3, FP-rhodamine probe, fluorescence polarization; 340,000 tested, 0.28% active; inhibition, % at 3.39 µM; Q15102;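 active = inhibition above the screen-wide average of all tested compounds plus 3 SD, cut at about 25% in these data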;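 also: 0% = enzyme with DMSO only and 100% = wells lacking PAFAH1B3 protein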
# PAFAH1B2 FP inh – inhibitors of human PAFAH1B2; recombinant PAFAH1B2, FP-rhodamine activity probe, fluorescence polarization; inhibition, % at 3.39 µM; 340,000 tested, 1.2% active;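 active = inhibition above the mean of all tested compounds plus 3 SD, cut at about 24% in these data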;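 also: 0% = enzyme with DMSO and 100% = wells lacking PAFAH1B2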
# Target sequence (P68402 whole entry, looked up): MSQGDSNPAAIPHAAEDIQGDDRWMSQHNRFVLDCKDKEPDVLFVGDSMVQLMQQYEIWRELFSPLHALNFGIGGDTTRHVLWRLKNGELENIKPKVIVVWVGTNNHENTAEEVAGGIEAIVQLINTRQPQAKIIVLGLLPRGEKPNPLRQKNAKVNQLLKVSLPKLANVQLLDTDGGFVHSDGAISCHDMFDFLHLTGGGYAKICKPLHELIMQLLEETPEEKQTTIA
# Numbers without * were called inactive; nt = not tested or not shown.
SMILES,PP1 inh,pPAFAH inh,PP5 primary,PAFAH2 FP inh,PAFAH1B3 inh,PAFAH1B2 FP inh
N#Cc1cc([N+](=O)[O-])ccc1NC(=O)COC(=O)CN1C(=O)C2CCCCC2C1=O (configuration not stated),nt,2.8,nt,12.5,2.1,6.0
COc1ccc(NC2=NCC(Cc3ccc(Br)cc3)S2)cc1 (configuration not stated),15.8*,13.7,3.7,6.6,-2.5,11.5
CC(C)(C)C(=O)OCc1cn(-c2ccc(Cl)cc2)nn1,-2.3,-4.9,0.3,7.0,1.0,1.9
O=S1(=O)Nc2c(ccc3cccnc23)-c2ccccc21,2.0,26.6*,3.3,12.2,11.6,5.4
O=C(O)c1ccc(/C=C2\SC(=S)N(NC(=O)c3ccccc3)C2=O)cc1,1.8,5.1,0.0,-13.2,-0.9,-4.8
COc1ccccc1OCC(=O)Nc1ccc(N2CCCCC2)cc1,1.2,4.2,-3.1,6.1,4.9,1.8
Cc1ccc(S(=O)(=O)N2Cc3ccccc3CC2C(=O)Nc2ccc3c(c2)OCO3)cc1 (configuration not stated),6.3,28.2*,0.9,0.5,-2.7,-1.4
C#CCn1c(=NC(=O)c2ccc(Br)s2)sc2cccc(OC)c21,15.6*,-1.6,0.2,-9.1,-8.8,-3.8
CCOc1ccc(/C=C2/Sc3ccc(C(=O)N4CCOCC4)cc3N(C)C2=O)cc1OC,-3.1,0.6,-0.9,1.4,1.9,-5.2
COc1ccc(Cn2c(O)c(C=Nc3ccc(OC)cc3)c3ccccc3c2=O)cc1,1.1,-1.0,-4.2,0.7,2.4,-1.6
Cc1nnc2ccc(-c3ccc(NC(=O)Cc4cccs4)cc3)nn12,2.4,27.4*,0.3,-3.1,2.6,0.8
CN(C)CC(=O)Nc1ccc(Oc2ccc(Cl)cc2)cc1,0.1,25.5*,0.1,5.9,7.3,3.9
O=C(COC(=O)c1ccc(S(=O)(=O)NCc2ccco2)cc1)Nc1ncc(Cl)cc1Cl,-2.0,25.1*,-1.2,15.9,2.2,2.3
O=C(Cc1ccc(-c2ccccc2)cc1)Nc1ccccc1,-2.5,-0.8,3.5,1.0,2.5,4.4
COc1ccc(NS(=O)(=O)c2ccc(N3CCCC3)c(NC(=S)Nc3cccc(S(=O)(=O)N(C)C)c3)c2)cc1,4.1,33.0*,2.5,nt,nt,nt
CCC1Nc2ncnc(N3CCOCC3)c2N(Cc2ccc(Cl)cc2)C1=O (configuration not stated),nt,1.8,nt,0.3,9.8,0.2
CC(=O)N1CCCc2cc(S(=O)(=O)N3CCCC(C(=O)NCc4ccccc4Cl)C3)ccc21 (configuration not stated),-1.5,7.3,0.1,3.2,3.2,3.2
O=C(COC(=O)c1cc(Cl)ccc1O)Nc1ccc2c(c1)OCCO2,-4.0,1.7,0.0,6.5,3.3,-3.7
CCOc1ccc(CN(CC)C(=O)c2ccc3c(c2)[nH]c(=O)c(=O)n3CC)cc1OC,2.2,-0.3,-0.9,-33.0,-24.7,-16.5
Cc1ccc(S(=O)(=O)Nc2cc(C(=O)O)ccc2N2CCCCC2)cc1,-4.1,12.1,0.9,2.9,-3.1,8.7
Cc1ccccc1-n1c(SCC(=O)Nc2c(C)cccc2C)nc(O)cc1=O,1.1,31.1*,0.4,-7.8,2.5,1.8
CCC1(C)NC(=O)N(CC(=O)Nc2sc3c(c2C(=O)OC)CCCCC3)C1=O (configuration not stated),2.0,8.0,4.2,-2.7,-8.7,0.3
CCC1CN(C(=O)NCc2ccccc2)c2cc(C)ccc2O1 (configuration not stated),nt,nt,nt,70.9*,49.7*,35.8*
O=C(O)c1[nH]c2ccccc2c1C(c1c(F)cccc1Cl)c1c(C(=O)O)[nH]c2ccccc12,2.9,6.8,2.9,11.4,1.6,48.7*
O=S(=O)(NCC(c1ccc2c(c1)OCO2)N1CCOCC1)c1ccccc1 (configuration not stated),3.6,0.8,-1.9,2.6,4.9,4.6
SMILES,PP1 inh,pPAFAH inh,PP5 primary,PAFAH2 FP inh,PAFAH1B3 inh,PAFAH1B2 FP inh
CN(C)S(=O)(=O)c1ccc(NC(=O)Cn2nc(-c3ccc4c(c3)OCCO4)ccc2=O)cc1,nt,nt,nt,6.8,1.9,2.8
Cc1c(Cl)cccc1NC(=O)CSCc1cc(=O)[nH][nH]1,3.3,24.9*,3.9,-1.6,1.4,1.7
Cc1c(N2C(=O)CSC2c2ccco2)c(=O)n(-c2ccccc2)n1C (configuration not stated),-4.8,-1.1,-0.3,-1.2,2.5,2.8
CCOc1ccc(/C=N/NC(=O)c2cc(-c3ccco3)nc3ccccc23)cc1,0.0,1.6,-0.2,-7.8,1.7,4.7
Cc1cccc2cc(/C=N/Nc3ccc(C(=O)O)cc3)c(Cl)nc12,3.8,28.4*,1.1,25.6,14.7,10.7
CCOc1ccccc1N1C(=O)c2ccc(S(=O)(=O)c3ccc(C(=O)O)cc3)cc2C1=O,0.9,5.4,0.1,-2.4,9.9,5.1
CCc1ccc(-c2cc(C)no2)cc1S(=O)(=O)N1CCN(c2ccc(C(C)=O)cc2)CC1,15.4*,8.3,1.2,6.7,-5.7,0.0
CC1CCN(S(=O)(=O)c2cccc(C(=O)N(C)C3CCS(=O)(=O)C3)c2)CC1 (configuration not stated),-2.1,1.8,-1.5,-5.1,7.2,32.7*
NC(=O)CC(NC(=O)Cc1ccc(Br)cc1)c1ccc(NCc2ccccn2)c([N+](=O)[O-])c1 (configuration not stated),0.2,3.2,3.0,8.2,8.6,18.0
C[C@H](CO)N1C[C@H](C)[C@@H](CN(C)C(=O)Nc2ccc(C(F)(F)F)cc2)Oc2c(NC(=O)Nc3ccc4c(c3)OCO4)cccc2C1=O,nt,8.1,nt,-16.8,13.1,61.3*
O=C(C[n+]1cc(-c2ccc(Cl)cc2)n2c1CCC2)Nc1nc(-c2ccccc2)cs1,15.6*,10.0,1.6,0.1,5.8,-2.2
COc1cccc([C@@H]2CC=C(C(=O)O)[C@H](c3ccc(C)cc3)N2S(=O)(=O)c2ccc(C)cc2)c1,nt,2.9,nt,-8.8,3.8,27.1*
NC(=O)c1ncn([C@@H]2O[C@H](CNCc3ccc(-c4cc(C(F)(F)F)ccc4Cl)o3)[C@@H](O)[C@H]2O)n1,nt,nt,nt,-0.2,-1.8,8.0
COc1cc([C@@H]2CC=C(C(=O)O)[C@H](c3cccc(Cl)c3)N2S(=O)(=O)c2ccc(C)cc2)cc(OC)c1OC,2.7,-2.9,0.6,6.8,19.1,-3.8
NC(=O)CC(NC(=O)Cc1ccc(Br)cc1)c1ccc(NCc2ccc(F)c(F)c2)c([N+](=O)[O-])c1 (configuration not stated),16.9*,2.4,5.1,-11.0,-3.3,5.6
COc1ccc(CNC(=O)C2(CC3CC(c4ccccc4)=NO3)CCN(C(=O)Cc3ccc(F)cc3)CC2)cc1 (configuration not stated),-5.5,-3.5,-4.2,4.0,-12.1,6.0
COC(=O)[C@H](Cc1ccccc1)NC(=O)NCc1ccc(C)cc1,-1.8,-0.1,0.1,nt,nt,nt
COC(=O)C1C2CC(C(Br)C2Br)C1C(=O)O (configuration not stated),nt,nt,nt,0.9,-1.0,5.5
COc1ccc(CNC(=O)CCn2c(=O)oc3ccccc32)cc1,2.9,4.0,-0.1,2.4,15.1,11.4
Cn1c(=O)c(C(=O)COC(=O)c2cc(-c3ccco3)nc3ccccc23)c(N)n(CC2CC2)c1=O,20.6*,6.9,3.9,nt,nt,nt
C=C(C)C(COc1c2occc2cc2ccc(=O)oc12)OC(C)(C)C(O)COc1c2occc2cc2ccc(=O)oc12 (configuration not stated),nt,7.0,nt,1.3,6.7,66.1*
COc1ccc(-c2cc(C(F)F)n3ncc(C(=O)n4ccnc4C)c3n2)cc1,-3.1,2.1,-0.3,30.4*,5.3,-1.1
N#Cc1c(-c2ccncc2)c2c([nH]c1=S)CCCC2,1.0,5.2,-0.8,2.0,-2.3,6.2
